Measurements: the supplement of paper PMC7695840

Tests used:
[1] = tested on: Staphylococcus aureus MW2 delta-mecA (mecA-); assay: normalized GFP fluorescence (growth of mecA- strain) (fraction of control range); higher = more growth of mecA- strain; conditions: compound concentration: 150 uM; cefoxitin: subinhibitory; fluorescent label: GFP
In short: (§1)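 In 1536-well plates holding 150 μM compound (1.5% DMSO), a 1:1 mix of pre-induced S. aureus MW2 cells was added at 5 µL/well, in one replicate. One strain carried the gene and DsRed, the other lacked the gene and carried GFP, and the LB held a subinhibitory antibiotic dose chosen daily. Plates stood unshaken for 20 h at 37 °C, 90% humidity, before DsRed (540/590) and GFP (485/520) readings, which were scaled per plate to single-strain control medians, with plates high in untreated ratio and rows above DsRed/GFP 10 dropped.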

[2] = tested on: Staphylococcus aureus MW2 (mecA+); assay: normalized DsRed fluorescence (growth of mecA+ strain) (fraction of control range); higher = more growth of mecA+ strain; conditions: compound concentration: 150 uM; cefoxitin: subinhibitory; fluorescent label: DsRed
In short: as §1

Row | Compound | normalized GFP fluorescence [1] | normalized DsRed fluorescence [2]
1 | CCCC(=O)Nc1ccc(OCC(O)CNC(C)C)c(C(C)=O)c1 (stereo not drawn) | 0.332 | 0.62
2 | Nc1ccn([C@@H]2CS[C@H](CO)O2)c(=O)n1 | 0.367 | 0.767
3 | Nc1ncn([C@H]2C[C@H](O)[C@@H](CO)O2)c(=O)n1 [Decitabine] | 0.242 | 0.802
4 | CCOc1ccc(Cc2cc([C@@H]3O[C@H](CO)[C@@H](O)[C@H](O)[C@H]3O)ccc2Cl)cc1 [Dapagliflozin] | 0.454 | 0.557
5 | NC[C@H]1CC[C@H](C(=O)O)CC1 | 0.867 | 0.725
6 | Nc1nc2[nH]cc(CCc3ccc(C(=O)N[C@@H](CCC(=O)O)C(=O)O)cc3)c2c(=O)[nH]1 | 0.937 | 0.63
7 | Cn1ncnc1[C@H]1c2n[nH]c(=O)c3cc(F)cc(c23)N[C@@H]1c1ccc(F)cc1 [Talazoparib (BMN 673)] | 0.42 | 0.777
8 | Cc1ncc(CO)c(CO)c1O | 0.208 | 0.816
9 | CCC(=O)NCC[C@@H]1CCc2ccc3c(c21)CCO3 | 0.8 | 0.671
10 | CCc1c2c(nc3ccc(OC(=O)N4CCC(N5CCCCC5)CC4)cc13)-c1cc3c(c(=O)n1C2)COC(=O)[C@]3(O)CC | 0.461 | 0.626
11 | C=C1/C(=C\C=C2/CCC[C@]3(C)[C@@H]([C@H](C)CCCC(C)(C)O)CC[C@@H]23)C[C@@H](O)C[C@@H]1O [Calcitriol (Rocaltrol)] | -0.00685 | 1
12 | CCN(CC)CCNC(=O)c1c(C)[nH]c(/C=C2\C(=O)Nc3ccc(F)cc32)c1C [Sunitinib Malate (Sutent)] | 0.0077 | 1.42
13 | COc1ccc2[nH]cc(CCNC(C)=O)c2c1 [Melatonin] | 0.484 | 0.734
14 | O=C(O)P(=O)(O)O | 0.285 | 0.7
15 | N#Cc1c(N(CC(=O)O)CC(=O)O)sc(C(=O)O)c1CC(=O)O [Strontium ranelate (Protelos)] | 0.212 | 0.694
16 | Cc1ncc([N+](=O)[O-])n1CC(O)CCl (stereo not drawn) | 0.488 | 0.705
17 | Cc1nc(=O)c2cc(CN(C)c3ccc(C(=O)N[C@@H](CCC(=O)O)C(=O)O)s3)ccc2[nH]1 [Raltitrexed (Tomudex)] | 0.657 | 0.532

Row | Compound | normalized GFP fluorescence [1] | normalized DsRed fluorescence [2]
18 | CCCCc1nc(Cl)c(CO)n1Cc1ccc(-c2ccccc2-c2nnn[nH]2)cc1 | 0.297 | 0.864
19 | Cc1ccc(NC(=O)c2ccc(CN3CCN(C)CC3)cc2)cc1Nc1nc(-c2cccnc2)cs1 [Masitinib (AB1010)] | 0.0914 | 0.633
20 | CN(c1nccc(=O)[nH]1)C1CCN(c2nc3ccccc3n2Cc2ccc(F)cc2)CC1 [Mizolastine (Mizollen)] | 0.387 | 0.462
21 | Clc1ccc(C(Cn2ccnc2)OCc2c(Cl)cccc2Cl)c(Cl)c1 (stereo not drawn) [Isoconazole nitrate (Travogen)] | -0.00251 | 0.00958
22 | CC1(C)O[C@@H]2C[C@H]3[C@@H]4CCC5=CC(=O)C=C[C@]5(C)[C@H]4[C@@H](O)C[C@]3(C)[C@]2(C(=O)CO)O1 | 0.387 | 1.36
23 | CCN1CCC[C@H]1CNC(=O)c1cc(S(N)(=O)=O)ccc1OC [Levosulpiride (Levogastrol)] | 0.447 | 0.695
24 | COC(=O)C1=C(C#N)NC(C)=C(C(=O)OC(C)C)C1c1cccc([N+](=O)[O-])c1 (stereo not drawn) [Nilvadipine (ARC029)] | 0.333 | 1.55
25 | Cc1cn([C@@H]2C[C@@H](O)[C@H](CO)O2)c(=O)[nH]c1=O [Telbivudine (Sebivo, Tyzeka)] | 0.205 | 0.951
26 | CC(N/C(=N\C#N)Nc1ccncc1)C(C)(C)C (stereo not drawn) | 0.124 | 1.44
27 | C[C@H]1C[C@H]2[C@@H]3CCC4=CC(=O)C=C[C@]4(C)[C@@]3(F)[C@@H](O)C[C@]2(C)[C@@]1(O)C(=O)CO [Betamethasone (Celestone)] | 0.0397 | 1.3
28 | CC[C@]1(O)C[C@H]2CN(CCc3c([nH]c4ccccc34)[C@@](C(=O)OC)(c3cc4c(cc3OC)N(C=O)[C@H]3[C@@](O)(C(=O)OC)[C@H](OC(C)=O)[C@]5(CC)C=CCN6CC[C@]43[C@@H]65)C2)C1 | 0.501 | 0.633
29 | COc1ccc(CN(CCN(C)C)c2ncccn2)cc1 | 0.471 | 0.813
30 | Cc1nc(Nc2ncc(C(=O)Nc3c(C)cccc3Cl)s2)cc(N2CCN(CCO)CC2)n1 | 0.0741 | 0.816
31 | CC1=Nc2ccc(Cl)cc2S(=O)(=O)N1 | 0.259 | 0.639
32 | CC[C@@H]([C@H](C)O)n1ncn(-c2ccc(N3CCN(c4ccc(OC[C@@H]5CO[C@@](Cn6cncn6)(c6ccc(F)cc6F)C5)cc4)CC3)cc2)c1=O [Posaconazole] | 0.833 | 0.572
33 | CCN(CCO)CCCC(C)Nc1ccnc2cc(Cl)ccc12 (stereo not drawn) | 0.323 | 1.33
34 | Nc1cc(N2CCCCC2)nc(N)[n+]1[O-] | 0.524 | 0.731
